Compound activity: PubChem BioAssay, National Center for Advancing Translational Sciences (NCATS)
USP1-UAF1 inh: blocks the human USP1/UAF1 deubiquitinase complex | recombinant USP1/UAF1, Ub-Rhodamine cleavage fluorescence | Potency, µM (highest dose often 57.1 µM), without a hit: top-dose activity change, negative = inhibition, actives largely listed as inhibitors | actives 0.23% (n = 390,000) | AID 743255; further: potency means the concentration at half of the fitted maximal effect; nearly all actives have a fitted effect of over 60% in size
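USP1/UAF1 complex (1 nM) preincubated 15 min at room temperature with compound, then Ub-Rho substrate (150 nM final) added. Kinetic fluorescence at 480/540 nm over 6 reads at 60 s intervals; 50 mM HEPES pH 7.8, 0.5 mM EDTA, 0.1 mg/ml BSA, 1 mM TCEP, 0.01% Tween-20.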
PI5P4Ka inh: inhibitors of human PI5P4K alpha; P48426; PI5P4Kalpha enzyme, ADP-Glo luminescence, 60 min; stronger effect = lower value; max response, %; actives 1.2% (n = 330,000); active means max response of -50% or lower; inconclusive means between -30% and -50%; inactive means -30% or higher; further: value at the top dose of about 77 µM
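qHTS, 1536-well: enzyme/substrate mix, compound by pin tool, 5 microM ATP final; RT 60 min; ADP-Glo reagents 1 (45 min) then 2 (30 min); luminescence.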
WRN inhibitor: blocks human WRN helicase; Q14191; WRN helicase unwinding, fluorescent forked duplex, kinetic; Potency, µM (doses to about 114 µM), without a hit: at the highest dose activity change, negative = inhibition, actives largely listed as inhibitors; actives 0.46% (n = 360,000); AID 651768; further: potency means the concentration at half of the fitted maximal effect; nearly all actives have a fitted effect of over 55% in size
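Kinetic fluorescence helicase assay: unwinding of a quenched forked DNA duplex (100 nM final) with 2 mM ATP final raises red fluorescence (525/598 nm). Compounds sat 15 min at room temperature with 20 nM WRN beforehand.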
USP2a inh: blocks human ubiquitin-specific protease USP2a; USP2 core, Ub-CHOP2 coupled fluorogenic reporter, 485/531; Potency, µM (doses to about 38.3 µM), for the others: at the top dose activity change, negative = inhibition, hits mostly inhibitors; actives 0.01% (n = 330,000);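 further: potency means the concentration at half of the fitted maximal effect; plate controls were DMSO wells for no effect and full inhibition by NEM control for full effect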
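Cell-free coupled assay: 10nM USP2 core preincubated 30min RT with compound in Tris-HCl pH 8.0/CaCl2/CHAPS buffer, then 25nM Ub-CHOP2 and 25nM reporter substrate; fluorescence (Ex 485/Em 531) read after 60min RT, normalized to NEM inhibition, concentration-response curves fitted.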
PLK1 PBD block: PLK1 (human) polo-box domain binding inhibition | P53350 | Plk1 PBD binding of FITC phosphopeptide, fluorescence polarization | Potency, µM, inactives show max response, negative = inhibition, most hits filed as inhibitors | actives 2.8% (n = 360,000); further: potency means the concentration at half of the fitted maximal effect; series mostly up to about 57 µM; nearly all actives have a fitted effect of over 65% in size
Target sequence (P53350 whole entry, looked up, the tested form may be a part): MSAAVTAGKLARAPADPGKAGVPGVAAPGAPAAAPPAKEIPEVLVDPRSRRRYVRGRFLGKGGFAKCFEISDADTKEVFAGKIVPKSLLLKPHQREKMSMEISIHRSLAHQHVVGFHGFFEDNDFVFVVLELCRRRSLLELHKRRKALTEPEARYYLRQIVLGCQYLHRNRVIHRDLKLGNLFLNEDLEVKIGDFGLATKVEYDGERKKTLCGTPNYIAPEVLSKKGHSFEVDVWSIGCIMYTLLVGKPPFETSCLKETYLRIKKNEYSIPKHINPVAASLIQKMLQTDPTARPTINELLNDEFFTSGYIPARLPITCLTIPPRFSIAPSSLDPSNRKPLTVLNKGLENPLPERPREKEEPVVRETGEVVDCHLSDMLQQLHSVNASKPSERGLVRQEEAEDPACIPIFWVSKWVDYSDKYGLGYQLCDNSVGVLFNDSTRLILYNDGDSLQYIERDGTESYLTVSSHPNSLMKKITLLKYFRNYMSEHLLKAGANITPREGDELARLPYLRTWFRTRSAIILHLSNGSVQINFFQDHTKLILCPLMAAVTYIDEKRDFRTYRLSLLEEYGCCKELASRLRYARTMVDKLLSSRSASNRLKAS
The depositor's hits bear a star; ? = inconclusive; / = not tested or not shown; [ ] = another dose, or the depositor's remark. A selection: hits, their analogues and other compounds. The true share with any hit is near 3.3%. Unless noted, the call rests on the fitted dose curve; in most records, active means well fitted curve in the direction sought with a large enough effect; inconclusive means small, poorly fitted or top-dose-only effect, or another doubt; inactive means no such curve, though single readings can be large; an effect the other way counts as inactive or inconclusive. Unless noted, on the % scale 0 is the no-effect control and ±100 the full control effect.

SMILES | USP1-UAF1 inh | PI5P4Ka inh | WRN inhibitor | USP2a inh | PLK1 PBD block
Cc1ccc(C)c(N2CCN(C(=O)CN3C(=O)COc4ccc(S(=O)(=O)N5CCOCC5)cc43)CC2)c1 | -9% | / | / | / | /
Nc1cc(N)cc(-c2nc3ccccc3[nH]2)c1 | -22% | -64* | -25% | -14% | -2%
O=C(Oc1ccc2[nH]cc(CCN3C(=O)c4ccccc4C3=O)c2c1)c1ccco1 | -4% | / | -8% | -5% | -5%
CC(C)C(C)(C#N)NC(=O)CSc1nnc(-c2ccncc2)n1Cc1ccccc1 (stereo not given) | -15% | -4 | -2% | -1% | 21µM*
COc1ccc(S(=O)(=O)c2ccc(O)cc2)cc1 | -3% | 0 | 1% | -1% | ?
CC(C)NC(=O)NC(=O)COc1ncnc2sccc12 | -12% | -22 | 9% | 0% | 27µM*
CC(=O)c1ccc(NC(=O)CCc2c(C)nn(-c3ccc4nncn4n3)c2C)cc1 | 0% | / | / | / | /
CC(CNC(=O)Cn1ccc2cc(S(=O)(=O)N3CCCCCC3)ccc21)c1ccccc1 (stereo not given) | 3% | / | / | / | /
Cc1ccccc1Cn1c(=O)n(-c2ccc(Cl)cc2)c(=O)c2c3c(sc21)CCCC3 | -21% | / | / | / | /
CCOc1cc(/C=C2\SC(=S)N(NS(=O)(=O)c3ccc(C)cc3)C2=O)ccc1O | -5% | -59* | 50µM* | / | -1%
CCc1nnc(NC(=O)c2ccc(S(=O)(=O)N(CC)Cc3ccccc3)cc2)o1 | 1% | ? | -10% | 0% | 3µM*
Cc1cccc(-n2c(C)nc3cc(C(=O)N4CCOCC4)ccc32)c1 | -15% | -1 | -5% | -2% | 27µM*
O=C(Cn1nc(Cc2cccnc2)c2ccccc2c1=O)Nc1ccc(F)c(Cl)c1 | -4% | / | / | / | /
O=C(NCCc1cccc(C(F)(F)F)c1)C1CCC(=O)N(CCc2cccc(F)c2)C1 (stereo not given) | -25% | 16 | 2%[57.1 µM] | -1% | -7%
Cc1cccc(NC(=O)/C(C#N)=C/c2cccc([N+](=O)[O-])c2)n1 | -12% | -6 | -3% | 1% | 27µM*
CC1=C(C(=O)Nc2ccccc2)C2(CCCCC2)C(C#N)=C(SCC(N)=O)N1 | -15% | ? | 21% | 2% | 3.4µM*
c1ccc(Cc2nn3c(-c4ccncc4)nnc3s2)cc1 | -5% | / | -2% | 1% | 24µM*
CCc1ccc(NC(=O)/C(C#N)=C\c2ccc(OC)c(C(=O)O)c2)cc1 | ? | -10 | -24% | 3% | -30%
CC(NC(=O)Nc1ccccc1O)(C(F)(F)F)C(F)(F)F | -5% | 1 | -6% | 1% | 27µM*
Cc1ccc(C)c(S(=O)(=O)Nc2ccc(O)c3ccccc23)c1 | -20% | 0 | -4% | -2% | 24µM*
CCCCC(C(=O)NC1CCCC1)N(Cc1ccco1)C(=O)Cn1nnc(-c2ccc(F)cc2)n1 (stereo not given) | -8% | 3 | 2% | 2% | 24µM*
COc1ccccc1C(=O)OCc1cc(=O)n2c(C)csc2n1 | -26% | / | / | / | /
COc1cc(-c2nc(=S)[nH][nH]2)cc(OC)c1OC | -22% | -79* | ? | 1% | -16%
COC(=O)C(CSCc1ccccc1)NC(=O)CSc1nc(C)cc(=O)[nH]1 (stereo not given) | -16% | ? | -32% | -3% | 27µM*
Cc1ccc(-c2cc3c(N4CCN(c5cc(C)ccc5C)CC4)nccn3n2)cc1 | -12% | / | / | / | /
SMILES | USP1-UAF1 inh | PI5P4Ka inh | WRN inhibitor | USP2a inh | PLK1 PBD block
Cc1coc2c1C(=O)C(=O)c1c-2ccc2c1CCCC2(C)C | ? | -52* | -7%[11.6 µM] | -2% | ?
Cn1cc(C(=O)NCc2ccc(F)cc2)cn1 | -11% | 1 | -4% | 3% | 24µM*
CCn1c(N)c(C(=O)NCc2ccco2)sc1=S | -11% | -14 | -7% | -1% | 24µM*
S=C(Nc1ccc(N2CCOCC2)cc1)Nc1ccc2nc(-c3ccco3)c(-c3ccco3)nc2c1 | 25µM* | -78* | -35%[11.6 µM] | ? | ?
Cc1ccccc1Cn1cc(S(=O)(=O)c2ccc(Cl)cc2)c(=O)c2cc3c(cc21)OCO3 | -17% | / | / | / | /
Cc1ccccc1CCNC(=O)c1cc2cc(S(=O)(=O)N3CCCCC3)ccc2n1C | -27% | / | / | / | /
O=C(O)CSc1nnc2c(n1)[nH]c1ccccc12 | -5% | -12 | -23% | 0% | 24µM*
CSc1nnc(-c2cc3c(s2)-c2ccccc2CC3)o1 | -22% | 30 | -12% | 0% | 0%
CCc1cccc(NC(=O)Nc2csc3c2CCCC3)c1 | -17% | / | / | / | /
O=C1C=CC(=O)N1Cc1ccccc1 | 8% | -86* | -14% | 0% | 4.7µM*
Cc1ccc(-c2onc(C)c2C)cc1S(=O)(=O)NCc1ccco1 | 12% | / | / | / | /
Cc1nnc(NC(=O)CCSCCC(=O)Nc2nnc(C)s2)s1 | -9% | ? | 50µM* | -1% | ?
COc1ccc(-c2noc(N3CCC(C(=O)N4CCN(c5cccc(OC)c5)CC4)CC3)n2)cc1 | 18% | / | / | / | /
Cn1[nH]c2c(c1=O)[C@H](c1ccc(F)cc1)O[C@H](CCc1ccccc1)C2 | / | 4 | 0% | / | 19µM*
CC(Nc1ccc(Cl)cc1)c1cc(Cl)ccc1O (stereo not given) | -16% | 2 | -5% | -7% | 1%
O=C(O)c1ccccc1N/N=C\c1ccnc2ccccc12 | -24% | -68* | -33% | 5% | -17%
CCc1nc(SCC(=O)Nc2ccc(N(CC)CC)cc2)n[nH]1 | -3% | -7 | -6% | / | 30µM*
COC(=O)C(C(C)=O)C1=C/C(=N\S(=O)(=O)c2ccc(C)cc2)c2ccccc2C1=O (stereo not given) | -20% | / | -18% | 4% | 28µM*
CC(=O)c1cccc(OCC(O)CN2CCN(S(=O)(=O)c3c(F)cccc3F)CC2)c1 (stereo not given) | 0% | -8 | -4% | 4% | 19µM*
CC1CCc2c(sc(NC(=O)c3ccccc3C(=O)O)c2C#N)C1 (stereo not given) | 1% | -3 | -12% | -8% | -3%
O=C(COC(=O)COc1ccccc1)Nc1ncc([N+](=O)[O-])s1 | -12% | -53* | ? | 1% | 17µM*
CCc1cccc(NC(=O)C(CC)n2nc(C)c3sc4ccccc4c3c2=O)c1 (stereo not given) | -8% | / | / | / | /
S=c1[nH]nc(CCCc2n[nH]c(=S)o2)o1 | -21% | ? | -12% | 4% | 21µM*
CCCCCC(=O)Nc1sc(C)c(C)c1C#N | -9% | -4 | -11%[57.1 µM] | -1% | 11µM*
CCn1cnc2c(=O)oc3ccc(S(=O)(=O)Nc4ccc(OC)cc4)cc3c21 | -4% | / | / | / | /
